# Cardio protect: cardioprotection against H2O2-induced cell death, primary screen, uHTS, H9c2 cells, ATPLite luminescence; 360,000 tested, 0.63% active; protection from H2O2 cell death, % at 20 µM; H9c2 cardiomyocytes, H2O2 injury protection, 2 h;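 active = compounds giving at least 50% protection of heart cells from peroxide-induced death in the single-dose screen, raw or plate-pattern-corrected value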;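 note: 0% = DMSO wells with peroxide and 100% = DMSO wells without peroxide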
# NadD inh: inhibitors of S. aureus NadD, primary screen, biochemical, colorimetric, uHTS; 360,000 tested, 0.78% active; Nicotinate-nucleotide adenylyltransferase NadD (Staphylococcus aureus N315); inhibition, % at 20 µM; purified NadD enzyme, colorimetric absorbance read-out; AID 602399, 2012; in the data active = inhibition above about 26%
# APOBEC3G inh: APOBEC3G DNA deaminase inhibitors, primary screen, biochemical, fluorescence, single-stranded DNA substrate, uHTS | DNA dC->dU-editing enzyme APOBEC-3G (Homo sapiens), Q9HC16 | recombinant A3G, ssDNA deamination FAM/TAMRA fluorescence | inhibition, % at 20 µM | 330,000 tested, 0.28% active;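 active = inhibition of at least 40% at 20 µM, with no more than 30% in the related APOBEC3A deaminase screen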;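 note: plate controls were DMSO wells with A3G for no effect and wells lacking A3G enzyme for full effect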
# Target sequence (Q9HC16 whole entry, looked up): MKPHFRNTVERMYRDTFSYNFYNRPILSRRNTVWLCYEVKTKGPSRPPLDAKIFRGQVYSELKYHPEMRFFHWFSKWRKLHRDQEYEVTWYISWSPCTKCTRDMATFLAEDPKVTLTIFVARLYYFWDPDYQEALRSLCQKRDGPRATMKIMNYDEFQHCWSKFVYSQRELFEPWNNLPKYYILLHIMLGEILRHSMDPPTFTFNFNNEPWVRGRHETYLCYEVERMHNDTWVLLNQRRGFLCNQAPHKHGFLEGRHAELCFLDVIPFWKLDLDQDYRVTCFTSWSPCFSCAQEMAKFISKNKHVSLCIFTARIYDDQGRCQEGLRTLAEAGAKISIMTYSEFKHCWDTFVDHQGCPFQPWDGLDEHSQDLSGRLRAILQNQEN
# PfG6PD inh: PfG6PD enzyme inhibitors, primary screen, biochemical, fluorescence intensity, uHTS | PfGluPho enzyme, NADPH resazurin-diaphorase fluorescence | inhibition, % at 20 µM | 350,000 tested, 0.78% active;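 active = inhibition reaching at least a set limit at 20 µM in the primary screen, cut at about 59% in these data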;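 note: 0% = DMSO wells with substrate and 100% = DMSO wells lacking glucose-6-phosphate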
# APOBEC3A inh: APOBEC3A ssDNA deaminase inhibitors, primary screen, selectivity assay for APOBEC3G inhibitor project, biochemical, FAM/TAMRA oligo cleavage fluorescence. DNA dC->dU-editing enzyme APOBEC-3A (Homo sapiens), P31941. recombinant A3A, FAM/TAMRA ssDNA deamination fluorescence. inhibition, % at 20 µM. 330,000 tested, 0.41% active. AID 493011, 2011;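 active = at least 40% inhibition at 20 µM here, with at most 30% in a related deaminase screen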;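 note: plate controls were A3A with DMSO for no effect and wells lacking A3A enzyme for full effect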
# Target sequence (P31941 whole entry, looked up): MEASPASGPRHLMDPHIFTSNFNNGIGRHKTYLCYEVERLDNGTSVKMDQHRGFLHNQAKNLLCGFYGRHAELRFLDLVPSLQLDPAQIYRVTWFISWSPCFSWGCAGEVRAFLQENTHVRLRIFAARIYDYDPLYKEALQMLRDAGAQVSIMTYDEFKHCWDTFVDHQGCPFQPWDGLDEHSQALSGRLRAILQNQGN
# H9c2 TAG inh: inhibitors of triacylglycerol accumulation, primary screen, cell-based, uHTS, fluorescence, H9c2. inhibition, % at 12.5 µM. 230,000 tested, 0.66% active. H9c2 cells, Nile Red lipid (TAG) fluorescence; cells loaded with 200 µM oleic acid. AID 651582, 2012;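 active = pattern-corrected inhibition of lipid staining of at least 50% with the nuclear-stain viability signal not falling by more than 50%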;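 note: 0% = DMSO wells and 100% = triacsin C control wells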
# APOBEC3A confirm: APOBEC3A deaminase inhibitors, retest, confirmation, selectivity assay for APOBEC3G inhibitor project, biochemical, single concentration, fluorescence readout | shares compounds with APOBEC3A inh | recombinant A3A, ssDNA deaminase UDG fluorescence assay | inhibition, % at 20 µM | 1,400 tested, 63% active | AID 493151, 2011;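 active = inhibition reaching a set limit, 80% of the first screen's cutoff, at 20 µM in any replicate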;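 note: plate controls were DMSO wells with A3A for no effect and wells lacking A3A enzyme for full effect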
# UDG A3A counter: E. coli UDG inhibitors, confirmation, counter-screen for APOBEC3A inhibitor project, biochemical, single concentration, fluorescence, FAM/TAMRA oligo. 1,000 tested, under 10 active. inhibition, % at 20 µM. UDG counterscreen, FAM/TAMRA uracil oligo fluorescence. shares compounds with APOBEC3A inh; call rule not given here
# Active calls of the source: *; / = not tested or not shown. In the library only some 2.9% were active in any assay of this set; here they are far more common.
SMILES,Cardio protect,NadD inh,APOBEC3G inh,PfG6PD inh,APOBEC3A inh,H9c2 TAG inh,APOBEC3A confirm,UDG A3A counter
Cc1[nH]c(=O)nc(SCc2cccc(Cl)c2)c1C#N,0.0,-1.5,-11.7,-17.2,0.9,/,/,/
O=c1cc(SCc2ccc(Cl)cc2Cl)nc[nH]1,-4.1,-3.7,/,-16.6,/,0.0,/,/
CCOC(=O)c1ccc2c(c1)[n+](CC)c(C)n2-c1ccccc1,-1.9,6.6,25.6,12.0,75.3*,-14.1,85.1*,2.2
CC(=O)N/C(=C\c1ccccc1)C(=O)OCC(=O)Nc1cc(S(=O)(=O)N(C)C)ccc1C,-4.1,-5.8,-8.3,3.1,-2.8,-14.2,/,/
CCCN(Cc1nnc(-c2cccs2)o1)C(=O)c1cccc(S(=O)(=O)N2CCOCC2)c1,12.5,1.8,-7.5,-4.8,-2.0,8.2,/,/
O=C(CSc1nnc(NC(=O)c2ccccc2C(=O)O)s1)Nc1ccccc1Cl,3.1,6.5,11.1,-16.4,60.3*,/,46.5*,-3.3
COCc1cc(C)nc(Sc2nc3c(c(=O)n(C)c(=O)n3C)n2C)c1C#N,5.2,4.6,12.5,7.8,49.7*,/,44.0*,-3.0
CC(C)CNC(=O)COC(=O)c1c2c(nc3ccccc13)/C(=C\c1cccs1)CC2,7.3,11.6,/,2.1,/,21.4,/,/
Cc1n(C)c2cc(Cl)ccc2[n+]1Cc1ccccc1,6.6,13.6,25.5,6.8,78.3*,-9.9,65.0*,-1.9
CC1CCc2c(sc(NC(=O)COC(=O)c3ccc(O)cc3)c2C#N)C1 (stereo not drawn),-13.7,16.5,-10.6,1.9,-7.7,20.7,/,/
CCn1c(C)[n+](CC)c2ccc(C(=O)N(C)c3ccccc3)cc21,-0.9,9.2,19.3,11.0,70.8*,-0.7,80.4*,-1.6
COc1ccc(S(=O)(=O)N(Cc2ccccc2)Cc2nc3ccccc3c(=O)[nH]2)cc1,13.1,-2.8,-3.4,1.2,-1.8,5.6,/,/
CNC(=O)/C(C#N)=C\c1ccc(CNS(=O)(=O)c2ccc(Cl)cc2)o1,-3.2,13.7,11.3,3.8,71.0*,-0.7,77.2*,-2.7
COc1cccc(/C=C2\SC(=S)N(CCC(=O)NNC(=O)c3ccccc3OC)C2=O)c1,0.4,16.8,-8.2,1.8,-1.4,/,/,/
C=CCN1C=C2C(=O)C(C)(OC(=O)c3cccs3)C(=O)C=C2C=C1CCCC(=O)OC (stereo not drawn),-4.0,3.4,-5.4,36.5,-4.1,-6.9,/,/
COc1ccc(NC(=O)CN2C(=O)S/C(=C/c3cccn3-c3ccc(C(=O)O)cc3)C2=O)cc1,-5.5,11.3,24.9,/,63.5*,4.7,57.3*,/
O=C(O)c1cccc(-n2cccc2/C=C2/NC(=O)N(Cc3ccccc3F)C2=O)c1,6.6,5.5,11.2,1.7,61.7*,-0.6,62.1*,-0.9
N=C1/C(=C/c2ccc(Br)o2)C(=O)N=C2SC(CC(=O)N3CCCC3)=NN12,8.6,11.8,17.9,6.2,43.4*,/,45.0*,/
Cc1snnc1C(=O)NC(=S)Nc1ccccc1,-6.2,2.7,-4.9,-5.2,-2.9,8.6,/,/
CCN(CC(=O)Nc1ccc(NC(C)=O)cc1)C(=O)c1ccc(NC2CC2)c([N+](=O)[O-])c1,0.2,2.6,23.9,-17.7,52.2*,12.6,-0.5,/
COc1ccc(OCCCCc2c(C)n[nH]c2C)cc1,-11.7,-11.0,4.1,17.3,1.0,-6.7,/,/
CCCCn1c2c(c(=N)c3ccccc31)CCC2,-8.3,3.7,22.7,-7.0,87.7*,-18.5,41.5*,2.3
COc1ccc(/C=C2\SC(=O)N(CC(=O)NC3CCS(=O)(=O)C3)C2=O)cc1 (stereo not drawn),-4.4,-2.5,-6.2,3.6,-7.4,/,/,/
O=C(NCc1ccccc1Cl)c1cc(=O)[nH]c2ccccc12,-1.7,3.7,2.6,-20.7,51.6*,/,15.3,/
Nc1nonc1C(=O)NCCNC(=O)c1ccc(Cl)c(Cl)c1,5.2,-3.8,-8.7,0.2,-3.2,/,/,/
SMILES,Cardio protect,NadD inh,APOBEC3G inh,PfG6PD inh,APOBEC3A inh,H9c2 TAG inh,APOBEC3A confirm,UDG A3A counter
COc1ccccc1/C=C/C(=O)NCC(=O)N1CCC(N(C)C2CCCC2)CC1,3.3,-6.4,-6.2,-6.0,1.1,/,/,/
O=C(CC1C[C@H](C(=O)N2CCOCC2)[C@@]2(CCC3CCCC3)c3[nH]c4ccccc4c3CCN2C1=O)NCCN1CCOCC1 (stereo partly drawn),-11.5,1.1,-1.5,-7.0,-2.4,7.7,/,/
COC(=O)c1noc(-c2ccc(OC)cc2)n1,-1.5,-3.9,-0.9,-7.7,-3.1,7.6,/,/
CC1=Nc2nc(N3CCCCCC3)c(C#N)c3c4c(nc(c23)N1)N(c1ccc2ccccc2c1)C(=O)C4,29.4,55.0*,1.0,-18.4,1.9,19.5,/,/
c1ccc(-c2onc(-c3ccco3)c2-c2ccc3[nH]ccc3c2)cc1,-5.6,2.6,-10.2,56.6,-0.2,6.9,/,/
CC(CNC(=O)COC(=O)c1ccco1)c1ccccc1 (stereo not drawn),1.4,-4.6,-5.6,2.0,-4.5,13.1,/,/
Cc1cccc(C)c1NC(=O)CSc1nnc(NC(=O)c2ccccc2C(=O)O)s1,-2.0,-3.7,16.7,-28.0,63.8*,6.5,16.8,/
CCNC(=S)N/N=C/c1sc(N2CCCCC2)nc1-c1cccs1,-11.9,3.2,-6.8,-0.4,-3.9,7.7,/,/
COC(=O)CCC(=O)OC1(C)C(=O)C=C2C=C(C3CC3)N(C3CCCCC3)C=C2C1=O (stereo not drawn),4.5,-0.2,-9.2,45.9,47.5*,-1.6,-5.2,-1.5
O=C(c1cccc(S(=O)(=O)NCc2ccc3c(c2)OCO3)c1)N1CCCC1,4.3,4.5,-9.4,-11.1,88.6*,-2.5,-7.7,0.2
CCc1nn(CCCC(=O)N2CCN(c3ccc(OC)cc3)CC2)c(=O)c2cc3occc3n12,3.2,-3.9,-1.3,6.0,-4.5,/,/,/
CCOC(=O)c1c(NC(=O)OC)sc2c1CCC2,0.0,-4.2,-5.5,15.6,54.1*,1.7,-5.8,0.9
C[N+]1(CCn2ccc3ccccc32)CCCCC1,2.7,2.8,14.1,1.9,62.9*,-2.3,68.0*,-0.8

# Screening data deposited in PubChem BioAssay by Sanford-Burnham Center for Chemical Genomics.
